This is an account of results in PubChem BioAssay (EPA / NIEHS).

Test [1] is described as follows: ATG_ISRE_CIS: Attagene CIS-FACTORIAL HepG2 Assay for human Interferon Regulatory Factor 1 (IRF1) binding to an Interferon-Stimulated Response Element (ISRE) (AID 2282948). Conditions: HepG2 ISRE cis-reporter (Attagene), mRNA transcription readout; actives raise or lower the signal. The essentials: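 Quantitation relies on labelled RT-PCR fragments separated by capillary electrophoresis. Human HepG2 cells bearing cis-promoter reporter constructs were treated 24 h; DMSO served as baseline for bidirectional fitting.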

A short description of test [2]: ATG_M_32_CIS: Attagene CIS-FACTORIAL HepG2 Assay for M32 Transcription Factor (Internal Marker) (AID 2282949).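 Further: background control marker of the multiplexed CIS panel rather than a real target.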 Particulars: HepG2 Attagene cis-factorial M32 reporter, mRNA; actives raise or lower the signal. Summed up:
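Internal background marker read-out: RT-PCR/capillary electrophoresis fluorescence of reporter transcripts from transiently transfected HepG2 cells after 24 h chemical exposure. Activity fitted bidirectionally relative to DMSO negative control.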

Test [3] is described as follows: ATG_M_06_CIS: Attagene CIS-FACTORIAL HepG2 Assay for M06 Transcription Factor (Internal Marker) (AID 2282950). Particulars: HepG2 Attagene CIS-FACTORIAL M06 internal marker reporter; actives raise or lower the signal. Summed up:
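Measured 24 h post-dosing in transiently transfected HepG2 cells, this internal-marker endpoint reports reporter mRNA via RT-PCR with fluorescent primer extension and capillary electrophoresis. DMSO served as negative control and baseline for bidirectional fitting.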

In test [4] the target is Hypoxia-inducible factor 1-alpha (Homo sapiens) (UniProt Q16665). Kind of test: ATG_HIF1a_CIS: Attagene CIS-FACTORIAL HepG2 Assay for human Hypoxia Inducible Factor 1 (HIF1A) (AID 2282951). Particulars: HepG2 Attagene cis-factorial HIF1a reporter transcription; actives raise or lower the signal. The essentials: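 After 24 h chemical exposure of reporter-transfected HepG2 cells, reporter cDNA was PCR-amplified, labelled by 6-FAM primer extension (2 min 95 C, 20 s 68 C, 10 min 72 C), HpaI-cut (2 h, 37 C) and analysed by CE.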

Test [5] deals with Hepatocyte nuclear factor 6 (Homo sapiens) (UniProt Q9UBC0). As to the kind of experiment: ATG_HNF6_CIS: Attagene CIS-FACTORIAL HepG2 Assay for human Hepatocyte Nuclear Factor 6 (HNF6) (AID 2282952). Conditions: HepG2 Attagene cis-factorial HNF6 reporter transcription; actives raise or lower the signal. Summed up:
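Transiently transfected HepG2 cells expressing cis-regulated reporter transcription units were exposed to chemical for 24 h in a 24-well format. Reporter transcript abundance was determined by fluorescence capillary electrophoresis.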

Test [6] addresses Heat shock factor protein 1 (Homo sapiens) (UniProt Q00613). Kind of test: ATG_HSE_CIS: Attagene CIS-FACTORIAL HepG2 Assay for human Heat Shock Transcription Factor 1 (HSE) (AID 2282953). Conditions: HepG2 HSE cis-reporter, Attagene RNA transcription; actives raise or lower the signal. The essentials:
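Reporter mRNA induction in HepG2 is measured 24 h after dosing, using transiently transfected multiplexed cis-regulated reporter units. Signal comes from capillary electrophoresis of labelled RT-PCR products, with DMSO as negative control.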

A short description of test [7]: ATG_MRE_CIS: Attagene CIS-FACTORIAL HepG2 Assay for human Metal Responsive Element (MRE) (AID 2282954). Conditions: HepG2 MRE cis-reporter transcription, Attagene multiplex; actives raise or lower the signal. Summed up: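 After a 24 h chemical exposure, transiently transfected HepG2 cells yield RNA whose reporter sequences are amplified, FAM-labelled and sized by capillary electrophoresis. Curves are fitted bidirectionally relative to DMSO.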

The nature of test [8]: ATG_PBREM_CIS: Attagene CIS-FACTORIAL HepG2 Assay for human Phenobarbital-responsive Enhancer Module (PBREM) (AID 2282955). Conditions: HepG2 PBREM cis-reporter, Attagene multiplexed transcription; actives raise or lower the signal. The essentials:
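Measures endogenous factor action on a phenobarbital-responsive enhancer module. HepG2 transiently carrying cis reporters, 24 h treatment, mRNA read-out by RT-PCR plus capillary electrophoresis.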

Test [9] has as its target Paired box protein Pax-6 (Homo sapiens) (UniProt P26367). Kind of test: ATG_Pax6_CIS: Attagene CIS-FACTORIAL HepG2 Assay for human Paired Box 6 (PAX6) (AID 2282956). Particulars: HepG2 CIS-FACTORIAL PAX6 reporter transcription, RNA readout; actives raise or lower the signal. Summed up: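 After twenty-four hours of chemical exposure, transfected HepG2 cells are harvested for RNA. Cis-promoter reporter transcripts are amplified, fluorescently labelled and sized by capillary electrophoresis, with gain and loss of signal scored against DMSO.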

Activity calls are given as the source filed them. How the source made its calls: active means hit-call score of the fitted dose curve at least 0.9, where 1 is the maximum; inactive means score below 0.9.

Chain of Hepatocyte nuclear factor 6 (Homo sapiens) (Q9UBC0 whole entry, looked up): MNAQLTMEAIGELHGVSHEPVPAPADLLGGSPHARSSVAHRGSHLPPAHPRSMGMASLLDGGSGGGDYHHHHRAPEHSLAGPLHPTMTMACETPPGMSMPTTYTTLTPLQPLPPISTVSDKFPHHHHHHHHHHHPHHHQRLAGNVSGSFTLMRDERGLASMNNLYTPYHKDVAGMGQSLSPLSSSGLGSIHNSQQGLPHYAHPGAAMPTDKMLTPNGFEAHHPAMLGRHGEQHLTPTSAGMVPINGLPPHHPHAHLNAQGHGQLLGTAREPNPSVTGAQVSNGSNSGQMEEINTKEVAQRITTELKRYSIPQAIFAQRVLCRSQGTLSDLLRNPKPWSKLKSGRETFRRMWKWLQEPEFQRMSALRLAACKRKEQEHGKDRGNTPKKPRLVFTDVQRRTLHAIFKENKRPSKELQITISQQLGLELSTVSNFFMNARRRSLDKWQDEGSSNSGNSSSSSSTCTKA
Chain of Hypoxia-inducible factor 1-alpha (Homo sapiens) (Q16665 whole entry, looked up): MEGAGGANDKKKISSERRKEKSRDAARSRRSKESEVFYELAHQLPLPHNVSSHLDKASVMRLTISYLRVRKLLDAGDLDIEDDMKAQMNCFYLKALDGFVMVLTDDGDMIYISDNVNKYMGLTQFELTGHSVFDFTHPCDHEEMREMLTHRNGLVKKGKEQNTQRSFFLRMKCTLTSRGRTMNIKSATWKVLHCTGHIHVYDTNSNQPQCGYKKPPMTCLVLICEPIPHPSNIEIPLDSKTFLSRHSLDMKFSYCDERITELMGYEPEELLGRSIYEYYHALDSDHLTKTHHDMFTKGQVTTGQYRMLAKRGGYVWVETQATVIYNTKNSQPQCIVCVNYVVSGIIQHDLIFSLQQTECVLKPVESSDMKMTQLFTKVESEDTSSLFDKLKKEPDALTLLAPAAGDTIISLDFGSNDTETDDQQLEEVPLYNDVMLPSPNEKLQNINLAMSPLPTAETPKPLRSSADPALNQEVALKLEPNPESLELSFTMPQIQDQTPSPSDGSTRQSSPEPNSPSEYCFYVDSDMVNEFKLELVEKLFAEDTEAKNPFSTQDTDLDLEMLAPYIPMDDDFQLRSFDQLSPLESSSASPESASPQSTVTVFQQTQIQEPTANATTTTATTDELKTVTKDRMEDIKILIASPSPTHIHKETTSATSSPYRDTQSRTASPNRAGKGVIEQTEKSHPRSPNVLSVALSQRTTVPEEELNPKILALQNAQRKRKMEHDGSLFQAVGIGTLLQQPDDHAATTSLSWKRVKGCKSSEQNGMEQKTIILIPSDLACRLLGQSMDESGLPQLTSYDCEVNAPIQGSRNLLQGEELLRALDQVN
Chain of Heat shock factor protein 1 (Homo sapiens) (Q00613 whole entry, looked up): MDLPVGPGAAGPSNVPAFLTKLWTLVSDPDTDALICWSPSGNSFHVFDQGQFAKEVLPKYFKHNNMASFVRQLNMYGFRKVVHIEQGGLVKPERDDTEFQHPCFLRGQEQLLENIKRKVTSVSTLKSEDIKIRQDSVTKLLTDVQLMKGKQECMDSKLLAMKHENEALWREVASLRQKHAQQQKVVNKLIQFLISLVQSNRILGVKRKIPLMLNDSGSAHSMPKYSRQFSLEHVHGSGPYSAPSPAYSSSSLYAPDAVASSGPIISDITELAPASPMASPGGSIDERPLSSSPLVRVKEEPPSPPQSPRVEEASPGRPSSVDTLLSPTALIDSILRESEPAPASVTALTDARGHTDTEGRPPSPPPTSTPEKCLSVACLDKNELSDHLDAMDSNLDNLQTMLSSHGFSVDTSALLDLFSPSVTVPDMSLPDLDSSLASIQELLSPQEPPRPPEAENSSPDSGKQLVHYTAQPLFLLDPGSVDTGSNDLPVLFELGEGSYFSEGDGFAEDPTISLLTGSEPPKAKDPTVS
Chain of Paired box protein Pax-6 (Homo sapiens) (P26367 whole entry, looked up): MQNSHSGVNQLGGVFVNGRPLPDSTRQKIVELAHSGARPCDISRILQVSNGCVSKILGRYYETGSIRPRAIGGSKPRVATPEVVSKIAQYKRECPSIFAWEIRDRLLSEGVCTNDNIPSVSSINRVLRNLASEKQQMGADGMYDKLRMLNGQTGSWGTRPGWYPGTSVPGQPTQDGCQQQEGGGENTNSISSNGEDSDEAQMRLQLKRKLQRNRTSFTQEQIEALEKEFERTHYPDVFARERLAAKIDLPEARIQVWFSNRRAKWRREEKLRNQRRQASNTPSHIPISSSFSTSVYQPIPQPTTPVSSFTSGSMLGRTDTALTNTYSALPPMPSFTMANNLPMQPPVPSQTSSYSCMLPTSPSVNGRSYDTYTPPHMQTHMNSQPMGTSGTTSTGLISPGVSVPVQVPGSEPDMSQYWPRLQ

Consider `CC(C)(O)C(=O)c1ccccc1`, for which the result in test [1], in test [2], in [3], in [4], in [5] and in test [6] was inactive. The compound was called inactive in test [7], in test [8] and in [9].

For `CCOCCOCC`, the result in test [1], in test [2], in test [3], in test [5], in test [6] and in test [7] was inactive. In test [8], the result was inactive.

As for `COc1ccccc1NC(=O)c1cc2ccccc2cc1O`, the AC50 in test [1] is 82.7 µM (active); in test [5], 137 µM (active); in test [6] it was 57.3 µM (active); in [7] it was 23.3 µM (active); in test [8] it was 6.07 µM (active); in [9], 54.8 µM (active). Besides, the call in test [2] and in test [3] was inactive.

On to `FC(F)=C(F)C(F)(F)C(F)(F)C(F)(F)C(F)F`, for which the outcome in test [1], in test [2], in test [3], in test [4], in [5] and in [6] was inactive. Also, the compound was classed as inactive in [7] and in test [9].

As to `O=S(=O)(O)c1ccccc1`, the compound was classed as inactive in [1], in test [2], in test [3], in [4], in [5] and in test [6]. Further, the outcome in test [7] and in [9] was inactive.

`CCOC(C)=O`: the outcome in test [1], in test [2], in test [3], in test [4], in test [5] and in [6] was inactive. Also, the outcome in [8] was inactive.

As for `Cc1ccc(C)c(S(=O)(=O)O)c1`, the compound was called inactive in test [1], in [2], in test [3], in [4], in test [5] and in test [6]. The compound was called inactive in [7], in test [8] and in test [9].

For `COc1cc([N+](=O)[O-])ccc1N`, the result in [1], in test [2], in [3], in test [4], in [5] and in test [6] was inactive. The result in test [7], in test [8] and in test [9] was inactive.

As for `CCCCCCCCCCCC`, the outcome in [1], in [2], in test [3], in test [4], in test [5] and in [6] was inactive. Moreover, in test [9], the outcome was inactive.

As to `Cc1cccc2c1ccc1ccccc12`, the compound was called inactive in test [1], in test [2], in test [3], in [5], in [6] and in test [7]. In addition, the result in test [8] and in [9] was inactive.

In the case of `OCC(CO)(CBr)CBr`, the call in test [1], in test [2], in [3], in test [5], in test [6] and in [7] was inactive. The outcome in test [8] and in test [9] was inactive.

Regarding `CC1CCC(C(=O)O)CC1` (stereo unspecified), the compound was classed as inactive in [1], in test [2], in test [3], in [4], in test [5] and in [6]. The compound was called inactive in [7], in test [8] and in [9].

As for `Oc1c(Cl)cc(Cl)cc1Sc1cc(Cl)cc(Cl)c1O`, the result in test [1], in [2], in test [3], in [4], in test [5] and in test [8] was inactive. Besides, the compound was called inactive in [9]. In addition, the AC50 in test [6] was 18.3 µM (active).

Consider `Nc1ccc(O)c(C(=O)O)c1`, for which the result in test [1], in [2], in [3], in test [5], in test [6] and in [8] was inactive. Further, the compound was classed as inactive in test [9].

With `C=CC(=O)OCCN(CC)CC`, the AC50 was 44.3 µM (active) in test [1], 152 µM (active) in [6], 62.9 µM (active) in test [7] and 58.9 µM (active) in test [9]. Further, the result in [2], in test [3], in test [4], in test [5] and in test [8] was inactive.

In the case of `CCCCc1oc2ccccc2c1C(=O)c1cc(I)c(OCCN(CC)CC)c(I)c1`, the result in [1] and in [6] was inactive. Besides, the AC50 in test [2] is 127 µM (active); in test [3], 89.1 µM (active); in test [4] it was 7.78 µM (active); in test [7] it was 18.3 µM (active); in test [9] it was 20.2 µM (active).

As to `CCCCN(C)C`, the result in [1], in test [2], in test [3], in [5], in test [6] and in [7] was inactive. The result in test [8] and in test [9] was inactive.
